The nature of assay [1]: reducers of endogenous Her2 protein level, primary screen, SKBR3 breast tumor cells, AlphaScreen, ATP viability (AID 461;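 active = Her2 level under about 52% in both replicate screens, with viability over 70% of control, limit read from the data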;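 as to Her2 level: lower value means less Her2 protein in the cells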;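 as to viability: percent of carrier control wells set as 100% viability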). Particulars: 18-24 h, measured here: SKBR3 viability, ATP luminescence, at 10 µM. On the technique in general: In Alpha technology, singlet oxygen from a donor bead excites a nearby acceptor bead.
In assay [2] the target is Receptor tyrosine-protein kinase erbB-2 (Homo sapiens) (UniProt P04626). The assay is described as above. Conditions: 18-24 h, at 10 µM, stronger effect = lower value.
The nature of assay [3]: SK-BR-3 cell growth inhibitors, pilot screen, 24 h, human (AID 572;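 active = viability at or below 10% of carrier control in both of two separate runs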;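 also: compound exposure lasted between 18 and 24 h rather than exactly 24 h; 100% = carrier-treated control wells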). Particulars: SK-BR-3 viability, CellTiter-Glo luminescence, at 10 µM, stronger effect = lower value.
Assay [4] can be described thus: HUVEC growth inhibition – cell-based, human, primary screen (AID 575;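 active = viability at or below 30% in both replicate assays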;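 also: 100% = median of untreated cell wells with 0.1% DMSO on each plate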). Conditions: HUVEC proliferation, CellTiter-Glo luminescence, 72 h; at 10 µM; stronger effect = lower value. For orientation: ATP-based viability assays read luminescence as a measure of living cells.
A short description of assay [5]: growth inhibitors of H69AR lung tumor, primary screen, human, duplicate replicates (AID 580;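 active = viability at or under a set limit in both replicates, limit being median viability minus 3 SD, cut at about 48% in these data, passing the limit was not always enough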;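 also: 100% = mean luminescence of untreated wells and 0% = no signal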). Conditions: H69AR lung tumor cells viability, ATP luminescence, 72 h; at 10 µM; stronger effect = lower value.
A short description of assay [6]: reversal of MRP1-mediated doxorubicin resistance, pilot screen, H69AR cells, doxorubicin co-treatment (AID 601;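 active = viability loss from added drug above about 55%, and viability with drug at most 40%, in both replicates, limit read from the data, passing the limit was not always enough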). Conditions: CellTiter-Glo, 72 h, at 10 µM; for differential viability (reversal): stronger effect = higher value.
A short description of assay [7]: 384-well plate pilot, post-Golgi transport modulator project, inhibition of yeast transport mutant growth (AID 636; in the data active = inhibition above about 31%). Particulars: absorbance 615 nm, about 18 h, stronger effect = higher value.
A short description of assay [8]: growth suppression of yeast trafficking mutant, preliminary HTS, modulators of trafficking downstream of Golgi apparatus project, 1536-format plate, OD 615 nm (AID 637; in the data active = inhibition above about 30%). Particulars: yeast transport mutant growth, absorbance 615 nm, 18 h; stronger effect = higher value.
The nature of assay [9]: OD615 S. cerevisiae growth inhibition, permissive medium, pilot counter-assay, permissive growth control for S. cerevisiae lifespan shortening project (AID 705;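 active = growth inhibition above 25% in both replicates, a cutoff set 3 SD above the mean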). Conditions: OD615, 24 h, at 10 µM, stronger effect = higher value.
Assay [10] in a line: Restrictive medium S. cerevisiae growth inhibition, OD615, pilot screen of yeast lifespan reduction project, restrictive growth control (AID 706;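 active = growth inhibition above a set limit, 3 SD over mean compound inhibition, in both replicates, cut at about 43% in these data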;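 also: modified DeaD lifespan yeast strain shifted to restrictive glucose medium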). Conditions: OD615, 48 h, at 10 µM, stronger effect = higher value.
A short description of assay [11]: viability gain of MRP-1-high H69AR cells under doxorubicin, pilot screen, MRP-1 activator project, CellTiter-Glo, duplicate (AID 807;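 active = viability increase at or above a cutoff of the median across tested compounds plus 3 SD, cut at about 8.5% in these data, passing the limit was not always enough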;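 also: compound pretreatment 18-22 h then 72 h combined with doxorubicin; 0% = doxorubicin alone and 100% = vehicle without doxorubicin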). Particulars: H69AR viability with doxorubicin, CellTiter-Glo luminescence; at 10 µM; stronger effect = higher value.
Assay [12] can be described thus: growth suppression of beta-catenin knockout HCT116, pilot screen, human colon tumor cells (AID 823;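 active = cell viability at or below a set limit in both duplicate runs, the limit being the all-compound median minus 4 SD, cut at about 23% in these data, passing the limit was not always enough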;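 also: 0% = wells killed by 20 µM Hyamine and 100% = untreated DMSO cell wells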). Particulars: CellTiter-Glo, 60 h, at 10 µM, stronger effect = lower value.
The nature of assay [13]: growth suppression of PTEN-deleted HCT116, pilot screen, cell-based, HCT116 clonal line, CellTiter-Glo (AID 824).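 Also: 0% = 20 µM Hyamine control and 100% = vehicle cell control.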 Particulars: 60 h, at 10 µM, stronger effect = lower value.
Assay [14] can be described thus: inhibitors of the yeast RAM network, pilot screen, dse1pr::URA3 reporter, 5-FOA selection (AID 869;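 active = inhibition over a set limit, the all-compound mean plus 3 SD, in both replicate runs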;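 also: 0% = DMSO wells with no growth and 100% = 10 µM 1-NA-PP1 with full growth; RAM network block rescues cells from 5-FOA so hits raise OD615 growth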). Particulars: S. cerevisiae dse1pr::URA3 5-FOA growth, OD615, 2 d; at 10 µM; stronger effect = higher value; strain carries analog-sensitive mutant Cbk1 kinase.
A short description of assay [15]: RAM signaling pathway blockade in yeast – S. cerevisiae, Pdr1DBD-CYC8 efflux-inhibited sensitized strain, primary screen (AID 1298;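 active = RAM network inhibition above 8.4% in each of two replicates, 3 SD over the compound average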;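 also: 0% = DMSO untreated cells without growth and 100% = 10 µM 1-NA-PP1 full growth; higher means more yeast growth rescued from 5-FOA killing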). Particulars: S. cerevisiae cbk1-as DSE1-URA3 strain, 5-FOA growth OD615, 2 d; at 50 µM; stronger effect = higher value.
Setting [16] is: H69AR cells + 2 uM doxorubicin, measured here: viability with 2 uM doxorubicin, stronger effect = lower value.
Where [17] appears, read: H69AR cells, compound alone cytotoxicity.

Results filed as inconclusive are left out. Activity calls are given as the source filed them.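 The calls were made as follows, unless noted: active = viability at or below 27.92% in each of two runs, the all-compound median minus 4 SD; inconclusive = no clear call, values can overlap the other calls; inactive = the rest.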

This note sets out measurements from PubChem BioAssay.

Sequence of Receptor tyrosine-protein kinase erbB-2 (Homo sapiens) (P04626 whole entry, looked up): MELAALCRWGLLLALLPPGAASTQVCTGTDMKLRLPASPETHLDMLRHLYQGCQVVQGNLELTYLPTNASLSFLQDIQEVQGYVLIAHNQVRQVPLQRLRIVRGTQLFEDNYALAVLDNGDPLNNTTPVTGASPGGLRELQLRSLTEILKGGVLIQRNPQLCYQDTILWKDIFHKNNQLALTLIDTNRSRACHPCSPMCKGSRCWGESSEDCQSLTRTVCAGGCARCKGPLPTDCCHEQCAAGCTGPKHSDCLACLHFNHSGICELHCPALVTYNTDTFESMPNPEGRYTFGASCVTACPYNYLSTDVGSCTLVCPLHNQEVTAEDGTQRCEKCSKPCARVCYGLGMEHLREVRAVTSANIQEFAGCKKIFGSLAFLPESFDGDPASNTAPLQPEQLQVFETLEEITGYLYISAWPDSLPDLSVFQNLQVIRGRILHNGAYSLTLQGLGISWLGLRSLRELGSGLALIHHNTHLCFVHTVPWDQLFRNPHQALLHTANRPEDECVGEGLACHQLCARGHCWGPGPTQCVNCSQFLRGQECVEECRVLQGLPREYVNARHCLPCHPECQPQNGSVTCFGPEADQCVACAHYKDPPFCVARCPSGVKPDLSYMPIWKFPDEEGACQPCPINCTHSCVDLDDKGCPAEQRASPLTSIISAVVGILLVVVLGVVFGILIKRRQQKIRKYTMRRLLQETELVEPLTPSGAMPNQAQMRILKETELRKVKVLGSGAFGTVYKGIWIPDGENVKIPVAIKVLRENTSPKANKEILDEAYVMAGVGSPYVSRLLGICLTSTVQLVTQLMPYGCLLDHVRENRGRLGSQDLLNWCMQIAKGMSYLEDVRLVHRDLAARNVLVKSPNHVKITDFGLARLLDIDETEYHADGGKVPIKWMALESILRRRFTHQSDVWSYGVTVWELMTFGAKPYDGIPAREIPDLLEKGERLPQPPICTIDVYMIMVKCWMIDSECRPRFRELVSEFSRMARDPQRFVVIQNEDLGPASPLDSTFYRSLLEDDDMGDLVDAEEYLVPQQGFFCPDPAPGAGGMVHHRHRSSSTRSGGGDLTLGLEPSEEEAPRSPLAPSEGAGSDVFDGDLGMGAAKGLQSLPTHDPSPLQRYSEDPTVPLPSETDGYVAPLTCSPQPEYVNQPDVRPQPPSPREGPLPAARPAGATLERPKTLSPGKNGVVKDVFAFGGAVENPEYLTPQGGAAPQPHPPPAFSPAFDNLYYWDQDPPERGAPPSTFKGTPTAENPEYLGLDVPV

`COc1cccc(C2CC(c3c(Cl)cccc3Cl)n3nc(N)nc3N2)c1` (stereo not given): the viability – broadly, a read-out of living cells in per cent, often relative to untreated cells – in assay [1] is 97%; in assay [3], 97% (inactive); in [4] it was 81.2% (inactive); in assay [5] it was 83.6% (inactive); in assay [6] (setting [16]) it was 79.3%; in assay [6] (setting [17]) it was 83.6%. Moreover, the viability in assay [12] is 103% (inactive); in [13] it was 91.4% (inactive). Further, the Her2 level in assay [2] was 104% (inactive). Also, the differential viability (reversal) in assay [6] (H69AR cells + 2 uM doxorubicin) is 4.33% (inactive). The inhibition (in general, the change of the read-out against control, counted positive when it falls) in [7] was -4.53% (inactive); in assay [8] it was -0.98% (inactive); in assay [14], -0.3% (inactive). Also, the figures for the growth inhibition in assay [9] and in assay [10] were 4.74% (inactive) and 9.22% (inactive), respectively. In addition, the viability increase in assay [11] is -0.07% (inactive). Moreover, in [15], the RAM network inhibition is 6.92% (inactive).
Turning to `CCOC(=O)c1sc2nc(NC(=O)COc3ccccc3)sc2c1C`, the viability in assay [1] is 78.5%; in assay [3], 78.5% (inactive); in [4], 74.1% (inactive); in assay [5], 69.4% (inactive); in assay [6] (setting [16]) it was 79.5%; in assay [6] (setting [17]), 69.4%. Further, the viability was 109% (inactive) in assay [12] and 98.4% (inactive) in [13]. The Her2 level in assay [2] was 123% (inactive). Moreover, in assay [6] (H69AR cells + 2 uM doxorubicin), the differential viability (reversal) is -10% (inactive). Further, the figures for the inhibition in assay [7], in assay [8] and in [14] were 3.72% (inactive), -0.33% (inactive) and 2.67% (inactive), respectively. In addition, the growth inhibition is -2.58% (inactive) in assay [9] and -19.8% (inactive) in assay [10]. For the same molecule, the viability increase in assay [11] is 1.51% (inactive). The RAM network inhibition in [15] is 0.88% (inactive).
For the molecule `O=C(CN1C(=O)c2ccccc2S1(=O)=O)NCc1ccccc1Cl`, the viability in assay [1] is 90.5%; in [3] it was 90.5% (inactive); in [4] it was 99% (inactive); in assay [5], 89.3% (inactive); in [6] (setting [16]), 82.9%; in assay [6] (setting [17]), 89.3%. The viability in [12] is 102% (inactive); in assay [13], 100% (inactive). For the same molecule, the Her2 level in assay [2] is 108% (inactive). Besides, the differential viability (reversal) in [6] (H69AR cells + 2 uM doxorubicin) is 6.38% (inactive). The inhibition was -2.05% (inactive) in assay [7], -2.17% (inactive) in [8] and 0.125% (inactive) in assay [14]. For the same molecule, the results for the growth inhibition in assay [9] and in assay [10] were -8.21% (inactive) and -12.6% (inactive), respectively. The viability increase in assay [11] was -0.47% (inactive). In addition, the RAM network inhibition in assay [15] was 4.41% (inactive).
As for `Cc1ccc2cccc(SCC(=O)N3CCOCC3)c2n1`, the viability in assay [1] is 103%; in assay [3], 103% (inactive); in [4], 61% (inactive); in assay [5], 90.7% (inactive); in [6] (setting [16]), 91.2%; in [6] (setting [17]), 90.7%. For the same molecule, the viability in assay [12] is 98.9% (inactive); in [13] it was 101% (inactive). For the same molecule, in assay [2], the Her2 level was 89.5% (inactive). Besides, the differential viability (reversal) in assay [6] (H69AR cells + 2 uM doxorubicin) was -0.48% (inactive). Also, the inhibition in [7] was -4.03% (inactive); in assay [8], -3.5% (inactive); in assay [14], 2.27% (inactive). The growth inhibition in [9] is 2.63% (inactive); in assay [10], 24.3% (inactive). In assay [11], the viability increase is -2.53% (inactive). In addition, the RAM network inhibition in assay [15] is 1.88% (inactive).
Regarding `Cc1ccc(N2CCN(S(=O)(=O)N(C)C)CC2)c(C)c1`, the viability in assay [1] was 98.5%; in [3], 98.5% (inactive); in assay [4], 90.6% (inactive); in [5], 83.5% (inactive); in [6] (setting [16]), 93.1%; in assay [6] (setting [17]), 83.5%. The viability in assay [12] is 90.6% (inactive); in [13] it was 88.1% (inactive). Further, the Her2 level in assay [2] was 116% (inactive). Also, the differential viability (reversal) in assay [6] (H69AR cells + 2 uM doxorubicin) is -9.57% (inactive). For the same molecule, the inhibition in assay [7] is 1.73% (inactive); in assay [8], 1.17% (inactive); in assay [14], 2.69% (inactive). Moreover, the growth inhibition in assay [9] is -11.1% (inactive); in [10] it was -7.42% (inactive). The viability increase in assay [11] was 0.57% (inactive). In [15], the RAM network inhibition is 6.03% (inactive).
`Cc1[nH]c2ccccc2c(=O)c1CN1CCCCC1`: the viability in assay [1] is 99%; in [3], 99% (inactive); in assay [4], 101% (inactive); in assay [5] it was 90.5% (inactive); in [6] (setting [16]), 91.1%; in assay [6] (setting [17]), 90.5%. The values for the viability in assay [12] and in assay [13] were 97.3% (inactive) and 105% (inactive), respectively. Moreover, the Her2 level in assay [2] was 103% (inactive). The differential viability (reversal) in assay [6] (H69AR cells + 2 uM doxorubicin) was -0.56% (inactive). The inhibition in assay [7] is -4.29% (inactive); in assay [8] it was -3.67% (inactive); in [14] it was 0.515% (inactive). The growth inhibition in [9] is -17.1% (inactive); in assay [10] it was -15.9% (inactive). Also, the viability increase in assay [11] was -0.38% (inactive). Besides, the RAM network inhibition in assay [15] is -0.21% (inactive).
`O=C(c1ccc2nc(N3CCOCC3)sc2c1)N1CCCC1`: the viability is 94% in [1]; 94% (inactive) in [3]; 93.6% (inactive) in assay [4]; 108% (inactive) in assay [5]; 89.4% in assay [6] (setting [16]); 108% in [6] (setting [17]). The viability in [12] is 99.1% (inactive); in assay [13], 95.4% (inactive). The Her2 level in assay [2] was 96% (inactive). Besides, the differential viability (reversal) in assay [6] (H69AR cells + 2 uM doxorubicin) is 18.8% (inactive). Moreover, the inhibition in assay [7] is -1.41% (inactive); in [8], 9.17% (inactive); in assay [14], -0.14% (inactive). Besides, the growth inhibition in [9] is -2.18% (inactive); in [10], -7.76% (inactive). Further, the viability increase in assay [11] is -2.73% (inactive). Further, in assay [15], the RAM network inhibition was 1.02% (inactive).
Take `CS(=O)(=O)Nc1ccccc1C(=O)O`: the viability in assay [1] was 102%; in assay [3], 102% (inactive); in [4], 91.5% (inactive); in [5], 98.8% (inactive); in assay [6] (setting [16]), 96.3%; in assay [6] (setting [17]) it was 98.8%. Moreover, the figures for the viability in assay [12] and in assay [13] were 94.9% (inactive) and 97.6% (inactive), respectively. Further, the Her2 level in [2] was 80.5% (inactive). Further, the differential viability (reversal) in assay [6] (H69AR cells + 2 uM doxorubicin) is 2.55% (inactive). Moreover, the inhibition in assay [7] was -2.34% (inactive); in assay [8], -5.17% (inactive); in [14], 0.72% (inactive). In addition, the growth inhibition in assay [9] was -7.19% (inactive); in [10], -1.03% (inactive). Also, the viability increase in assay [11] was -1.2% (inactive). For the same molecule, the RAM network inhibition in [15] was 2.56% (inactive).
For `CCCn1c(OC)nc2c1c(=O)n(C)c(=O)n2C`, the viability is 89.5% in assay [1]; 89.5% (inactive) in [3]; 83.2% (inactive) in [4]; 94.4% (inactive) in assay [5]; 94.1% in [6] (setting [16]); 94.4% in assay [6] (setting [17]). Further, the results for the viability in assay [12] and in [13] were 107% (inactive) and 97% (inactive), respectively. In addition, the Her2 level in [2] is 88.5% (inactive). Further, the differential viability (reversal) in assay [6] (H69AR cells + 2 uM doxorubicin) was 0.235% (inactive). Further, the inhibition in [7] is -2.53% (inactive); in assay [8] it was -2.5% (inactive); in [14] it was 2.22% (inactive). Further, the growth inhibition in assay [9] was -10.7% (inactive); in assay [10] it was -9.12% (inactive). Also, in [11], the viability increase was 0.06% (inactive). Further, in [15], the RAM network inhibition was 2.06% (inactive).
With `Cc1onc(-c2c(Cl)cccc2Cl)c1C(=O)NCC1CCCO1` (stereo not given), the viability in assay [1] was 111%; in assay [3], 111% (inactive); in assay [4], 97.7% (inactive); in assay [5], 111% (inactive); in [6] (setting [16]), 95.2%; in assay [6] (setting [17]) it was 111%. The values for the viability in assay [12] and in [13] were 91.7% (inactive) and 92.9% (inactive), respectively. For the same molecule, the Her2 level in [2] is 104% (inactive). The differential viability (reversal) in assay [6] (H69AR cells + 2 uM doxorubicin) is 16% (inactive). In addition, the inhibition in assay [7] is -4.59% (inactive); in assay [8], -5.74% (inactive); in assay [14] it was -1.21% (inactive). Moreover, the growth inhibition in assay [9] was 6.24% (inactive); in assay [10] it was -5.78% (inactive). In [11], the viability increase is -1.12% (inactive). Besides, the RAM network inhibition in assay [15] was -0.45% (inactive).
